# PubChem BioAssay AID1159580 (chemical genetic matrix, 2015)
# In all, about 5,500 compounds went through this assay and about 2,000 (36%) were called active. Another 18% or so got no clear call; they are omitted. The list shows a part of the results. Unmarked numbers belong to inactive results. Cut-off read from the data, not from the text of the source: active = normalized growth mostly below about 0.91 (no sharp cut-off); inconclusive = no clear call, values can overlap the other calls; inactive = mostly above about 0.92.
# Assay: chemical genetic growth profiling, strain panel (AID 1159580);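 note: tested at 20 µM; growth read once vehicle control cultures reached saturation at 30 °C; 1 = growth at the plate median or of vehicle wells; lower values mean less growth of the strain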
# Conditions: S. cerevisiae deletion strains, growth OD
# [1] = locus YDR150W, strain NUM1, active compounds read low
# [2] = locus YGR078C, strain PAC10, active compounds read low
# [3] = locus YMR307W, strain GAS1, active compounds read low
# [4] = locus YNL153C, strain GIM3, active compounds read low
# [5] = locus YPL241C, strain CIN2, active compounds read low
# [6] = locus YAL013W, strain DEP1, active compounds read low
# [7] = locus YBR229C, strain ROT2, active compounds read low
# [8] = locus YDL101C, strain DUN1, active compounds read low
# [9] = locus YEL061C, strain CIN8, active compounds read low
# [10] = locus YHR030C, strain SLT2, active compounds read low
# [11] = locus YHR087W, strain rtc3, active compounds read low
# [12] = locus YJL187C, strain SWE1, active compounds read low
# [13] = locus YJR043C, strain POL32, active compounds read low
# [14] = locus YJR075W, strain HOC1, active compounds read low
# [15] = locus YKL190W, strain CNB1, active compounds read low
# [16] = locus YLR039C, strain RIC1, active compounds read low
# [17] = locus YLR058C, strain SHM2 (second series), active compounds read low
# [18] = locus YLR085C, strain ARP6, active compounds read low
# [19] = locus YLR262C, strain YPT6, active compounds read low
# [20] = locus YML094W, strain GIM5, active compounds read low
# [21] = locus YMR219W, strain ESC1, active compounds read low
# [22] = locus YMR263W, strain SAP30, active compounds read low
# [23] = locus YNL298W, strain CLA4 (second series), active compounds read low
# [24] = locus YNL322C, strain KRE1, active compounds read low
# [25] = locus YNR030W, strain Alg12, active compounds read low
# [26] = locus YPL055C, strain LGE1, active compounds read low
# [27] = locus YPR135W, strain CTF4, active compounds read low
smiles,measurement,setting,value
COc1cccc(C(=O)NCCN2CCN(c3ccc(Cl)cc3)CC2)c1,normalized growth,"locus YAL040C, strain CLN3, active compounds read low",0.992
same,normalized growth,[1],1.01
same,normalized growth,"locus YDR363W, strain ESC2, active compounds read low",1.01
same,normalized growth,"locus YER002W, strain NOP16, active compounds read low",1.02
same,normalized growth,[2],1.01
same,normalized growth,"locus YGR229C, strain SMI1, active compounds read low",1
same,normalized growth,[3],1.01
same,normalized growth,[4],1.01
same,normalized growth,"locus YNL175C, strain NOP13, active compounds read low",1.03
same,normalized growth,"locus YNL197C, strain WHI3, active compounds read low",1.01
same,normalized growth,"locus YNL224C, strain SQS1, active compounds read low",1.03
same,normalized growth,"locus YOR083W, strain WHI5 (second series), active compounds read low",1.03
same,normalized growth,[5],1.01
COc1cccc(NC(=O)NC2Cc3ccccc3C2)c1,normalized growth,[6],0.975
same,normalized growth,[7],0.998
same,normalized growth,[8],0.991
same,normalized growth,"locus YDL134C, strain PPH21, active compounds read low",0.989
same,normalized growth,[1],0.867
same,normalized growth,[9],1
same,normalized growth,[2],0.989
same,normalized growth,[10],0.929
same,normalized growth,[11],1
same,normalized growth,[12],0.998
same,normalized growth,[13],0.982
same,normalized growth,[14],0.996
same,normalized growth,[15],0.996
same,normalized growth,[16],0.996
same,normalized growth,[17],0.992
same,normalized growth,[18],0.952
same,normalized growth,[19],0.96
same,normalized growth,[20],0.992
same,normalized growth,[21],0.99
same,normalized growth,[22],0.927
same,normalized growth,[3],0.999
same,normalized growth,[4],0.994
same,normalized growth,[23],0.973
same,normalized growth,[24],1.01
same,normalized growth,[25],0.978
same,normalized growth,"locus YOL006C, strain TOP1, active compounds read low",0.937
same,normalized growth,[26],0.883
same,normalized growth,[5],0.986
same,normalized growth,[27],0.877
CC(=O)c1ccccc1C(=O)c1ccc(C(C)(C)C)cc1,normalized growth,"locus YAR019C, strain CDC15, active compounds read low",0.961
same,normalized growth,"locus YBL105C, strain PKC1, active compounds read low",0.961
same,normalized growth,"locus YBR135W, strain CKS1, active compounds read low",0.957
same,normalized growth,"locus YBR136W, strain MEC1, active compounds read low",0.96
same,normalized growth,"locus YBR160W, strain CDC28, active compounds read low",0.959
same,normalized growth,"locus YDL017W, strain CDC7, active compounds read low",0.956
same,normalized growth,"locus YDL028C, strain MPS1, active compounds read low",0.961
same,normalized growth,[8],0.95
same,normalized growth,"locus YDL108W, strain KIN28, active compounds read low",0.964
same,normalized growth,"locus YDL132W, strain cdc53, active compounds read low",0.958
same,normalized growth,"locus YDL214C, strain PRR2, active compounds read low",0.969
same,normalized growth,"locus YDR052C, strain DBF4, active compounds read low",0.964
same,normalized growth,"locus YDR054C, strain cdc34, active compounds read low",0.957
same,normalized growth,"locus YDR226W, strain ADK1, active compounds read low",0.96
same,normalized growth,"locus YDR477W, strain SNF1, active compounds read low",0.969
same,normalized growth,"locus YER123W, strain YCK3, active compounds read low",0.982
same,normalized growth,"locus YER133W, strain GLC7, active compounds read low",0.953
same,normalized growth,"locus YFL009W, strain cdc4, active compounds read low",0.953
same,normalized growth,"locus YFL029C, strain CAK1, active compounds read low",0.953
same,normalized growth,"locus YFR003C, strain YPI1, active compounds read low",0.961
same,normalized growth,"locus YFR019W, strain FAB1, active compounds read low",0.981
same,normalized growth,"locus YFR028C, strain CDC14, active compounds read low",0.965
same,normalized growth,"locus YGR040W, strain KSS1, active compounds read low",0.967
same,normalized growth,"locus YGR052W, strain FMP48, active compounds read low",0.992
same,normalized growth,"locus YGR092W, strain DBF2, active compounds read low",0.954
same,normalized growth,[10],0.855
same,normalized growth,"locus YHR079C, strain IRE1, active compounds read low",0.918
same,normalized growth,"locus YHR082C, strain KSP1, active compounds read low",1.07
same,normalized growth,"locus YHR205W, strain SCH9, active compounds read low",1
same,normalized growth,"locus YIL147C, strain SLN1, active compounds read low",0.961
same,normalized growth,"locus YJL095W, strain BCK1, active compounds read low",0.999
same,normalized growth,"locus YJL128C, strain PBS2, active compounds read low",0.918
same,normalized growth,"locus YJL157C, strain FAR1, active compounds read low",0.984
same,normalized growth,"locus YJR016C, strain ILV3, active compounds read low",0.969
same,normalized growth,"locus YJR066W, strain TOR1 (second series), active compounds read low",0.989
same,normalized growth,"locus YJR066W, strain TOR1, active compounds read low",1.04
same,normalized growth,"locus YKL048C, strain ELM1, active compounds read low",0.939
same,normalized growth,"locus YKL067W, strain YNK1, active compounds read low",0.967
same,normalized growth,"locus YKL101W, strain HSL1, active compounds read low",0.976
same,normalized growth,"locus YKL193C, strain SDS22, active compounds read low",0.961
same,normalized growth,"locus YKL203C, strain TOR2, active compounds read low",0.989
same,normalized growth,"locus YLR113W, strain HOG1, active compounds read low",0.761 (active)
same,normalized growth,"locus YLR133W, strain CKI1, active compounds read low",0.986
same,normalized growth,"locus YLR403W, strain SFP1, active compounds read low",0.985
same,normalized growth,"locus YML070W, strain DAK1, active compounds read low",0.953
same,normalized growth,"locus YMR001C, strain CDC5, active compounds read low",0.959
same,normalized growth,"locus YMR205C, strain PFK2 (second series), active compounds read low",0.981
same,normalized growth,"locus YMR277W, strain FCP1, active compounds read low",0.963
same,normalized growth,"locus YNL006W, strain LST8, active compounds read low",0.954
same,normalized growth,"locus YNL020C, strain ARK1, active compounds read low",0.99
same,normalized growth,"locus YNL161W, strain CBK1, active compounds read low",0.959
same,normalized growth,"locus YNL183C, strain NPR1, active compounds read low",1
same,normalized growth,"locus YNL207W, strain RIO2, active compounds read low",0.958
same,normalized growth,"locus YNL222W, strain SSU72, active compounds read low",0.966
same,normalized growth,"locus YNL307C, strain MCK1 (second series), active compounds read low",0.975
same,normalized growth,"locus YOL078W, strain AVO1, active compounds read low",0.967
same,normalized growth,"locus YOL136C, strain PFK27, active compounds read low",0.98
same,normalized growth,"locus YOR061W, strain CKA2, active compounds read low",0.975
same,normalized growth,"locus YOR119C, strain RIO1, active compounds read low",1.02
same,normalized growth,"locus YOR231W, strain MKK1, active compounds read low",0.949
same,normalized growth,"locus YOR329C, strain SCD5, active compounds read low",0.961
same,normalized growth,"locus YPL031C, strain PHO85, active compounds read low",0.961
same,normalized growth,"locus YPL153C, strain RAD53, active compounds read low",0.953
same,normalized growth,"locus YPL204W, strain HRR25, active compounds read low",0.96
same,normalized growth,"locus YPL209C, strain IPL1, active compounds read low",0.959
same,normalized growth,"locus YPL256C, strain CLN2, active compounds read low",0.85 (active)
same,normalized growth,"locus YPR025C, strain CCL1, active compounds read low",0.96
same,normalized growth,"locus YPR106W, strain ISR1, active compounds read low",0.969
same,normalized growth,"locus YPR111W, strain DBF20, active compounds read low",0.946
same,normalized growth,"strain NNK1, active compounds read low",0.96
same,normalized growth,"strain TSCII, active compounds read low",0.955
Cc1cccc(C(=O)c2ccccc2C(=O)O)c1,normalized growth,[6],1.01
same,normalized growth,[7],1.02
same,normalized growth,[8],1
same,normalized growth,[1],0.905
same,normalized growth,[9],1.01
same,normalized growth,[2],0.997
same,normalized growth,[10],1.06
same,normalized growth,[11],1.01
same,normalized growth,[12],0.998
same,normalized growth,[13],1.02
same,normalized growth,[14],1
same,normalized growth,[15],0.997
same,normalized growth,[16],0.986
same,normalized growth,[17],1.01
same,normalized growth,[18],1.03
same,normalized growth,[19],0.984
same,normalized growth,[20],1.01
same,normalized growth,[21],1.01
same,normalized growth,[22],0.991
same,normalized growth,"locus YNL128W, strain TEP1, active compounds read low",1.01
same,normalized growth,[4],1.02
same,normalized growth,[23],1.04
same,normalized growth,[24],0.993
same,normalized growth,[25],1.01
same,normalized growth,[26],1.02
same,normalized growth,[5],1.01
same,normalized growth,[27],1.02
